These results are taken from PubChem BioAssay (Tox21).

Where “and” joins values, the source holds several entries; their conditions need not be identical. Equal values may be shown once. Calls of active or inactive are those of the source. Unless noted, calls follow the shape of the dose curve; as a rule, active = well fitted curve in the direction sought with a large enough effect in the repeat runs; inconclusive = weak or mixed curves; inactive = no such curve, though single readings can be large; an effect the other way counts as inactive or inconclusive.

The nature of test [1]: qHTS assay to identify small molecule antagonists of the glucocorticoid receptor (GR) signaling pathway - cell viability counter screen (AID 720693). Also: nearly all actives have a fitted effect of over 55% in size. Also: potency is read from the fitted curve at half-maximal effect. In general terms: In qHTS, concentration-response curves come from the screen itself.
Test [2] can be described thus: qHTS assay for identifying genotoxic compounds that show differential cytotoxicity against isogenic chicken DT40 cell lines with known DNA damage response pathways - wild type cell line (AID 743012). Also: nearly all actives have a fitted effect of over 60% in size. Also: potency is read from the fitted curve at half-maximal effect. The gist of the method: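 Viability by ATP luminescence (CellTiter-Glo, 30 min RT) after 40 h compound treatment at 37 C/5% CO2, using 300 parental DNA repair-proficient DT40 cells per well.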

Test [3] is described as follows: qHTS assay for identifying genotoxic compounds that show differential cytotoxicity against isogenic chicken DT40 cell lines with known DNA damage response pathways - Rev3 mutant cell line (AID 743014). Also: nearly all actives have a fitted effect of over 55% in size. Also: potency is read from the fitted curve at half-maximal effect.
Test [4] is described as follows: qHTS assay to identify small molecule antagonists of the androgen receptor (AR) signaling pathway - cell viability counter screen (AID 743033; also: nearly all actives have a fitted effect of over 45% in size).
For test [5], the target named is Androgen receptor (Homo sapiens) (UniProt P10275). In words: qHTS assay to identify small molecule agonists of the androgen receptor (AR) signaling pathway using the MDA cell line (AID 743040; also: nearly all actives have a fitted effect of over 20% in size). The essentials: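 Luciferase read-out, ONE-Glo, 30 min RT. Cells: MDA-kb2 AR-luc, MMTV promoter with AR and GR response elements. Compound exposure 16 h, 37C, 0% CO2, after 5 h pre-incubation. qHTS agonist mode.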
Androgen receptor (Homo sapiens), sequence (P10275 whole entry, looked up): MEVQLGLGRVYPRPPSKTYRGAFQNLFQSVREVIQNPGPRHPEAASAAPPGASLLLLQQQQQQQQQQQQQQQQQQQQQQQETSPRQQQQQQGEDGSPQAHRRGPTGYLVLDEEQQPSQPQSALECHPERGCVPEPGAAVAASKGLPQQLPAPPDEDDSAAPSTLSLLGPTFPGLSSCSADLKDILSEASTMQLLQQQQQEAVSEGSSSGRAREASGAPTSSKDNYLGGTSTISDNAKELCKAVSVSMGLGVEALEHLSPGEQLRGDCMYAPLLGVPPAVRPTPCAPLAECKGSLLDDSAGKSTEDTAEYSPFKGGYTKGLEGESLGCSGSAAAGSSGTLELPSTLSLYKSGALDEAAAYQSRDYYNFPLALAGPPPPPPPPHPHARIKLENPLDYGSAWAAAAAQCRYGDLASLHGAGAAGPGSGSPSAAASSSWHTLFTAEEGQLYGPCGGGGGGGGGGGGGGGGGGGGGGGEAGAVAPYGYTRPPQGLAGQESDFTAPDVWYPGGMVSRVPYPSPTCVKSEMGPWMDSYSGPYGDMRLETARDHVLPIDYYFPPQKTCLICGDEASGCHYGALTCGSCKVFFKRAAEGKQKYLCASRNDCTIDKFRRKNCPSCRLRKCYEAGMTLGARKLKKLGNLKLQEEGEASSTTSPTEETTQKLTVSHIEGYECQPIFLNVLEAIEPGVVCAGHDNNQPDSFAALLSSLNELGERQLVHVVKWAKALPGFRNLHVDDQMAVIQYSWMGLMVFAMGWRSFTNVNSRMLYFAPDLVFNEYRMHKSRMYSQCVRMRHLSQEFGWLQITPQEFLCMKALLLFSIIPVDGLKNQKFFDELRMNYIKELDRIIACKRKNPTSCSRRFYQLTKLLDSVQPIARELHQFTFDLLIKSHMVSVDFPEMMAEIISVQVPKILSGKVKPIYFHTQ

For test [6] the target is unchanged. Kind of test: qHTS assay to identify small molecule antagonists of the androgen receptor (AR) signaling pathway using the MDA cell line (AID 743042; also: nearly all actives have a fitted effect of over 55% in size; also: potency is read from the fitted curve at half-maximal effect). The gist of the method:
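MDA-kb2 breast carcinoma cells carrying MMTV-luciferase (AR/GR responsive) were co-treated with compounds and the agonist R1881 for 16 h at 37C. Inhibition read as ONE-Glo luminescence; CellTiter-Fluor fluorescence measured in parallel for cytotoxicity.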

Test [7] is described as follows: qHTS assay to identify small molecule antagonists of the thyroid receptor (TR) signaling pathway - cell viability counter screen (AID 743064). Also: nearly all actives have a fitted effect of over 50% in size. Also: potency is read from the fitted curve at half-maximal effect. The gist of the method:
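In-well cytotoxicity read by CellTiter-Fluor (30 min, 37 C) following 23.5 h exposure of GH3 cells bearing a TRE-luciferase sensor. Compounds were added alongside 1 nM (final) T3 to drive TR transactivation.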

The nature of test [8]: qHTS assay to identify small molecule antagonists of the thyroid receptor (TR) signaling pathway (AID 743065). Also: nearly all actives have a fitted effect of over 55% in size. Also: potency is read from the fitted curve at half-maximal effect. The essentials:
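GH3.TRE-Luc rat pituitary cells (two TREs driving luciferase) were dosed with compound, then stimulated with 1 nM T3 (final) for 23.5 h at 37 C. ONE-Glo luminescence was the read-out, with CellTiter-Fluor fluorescence as the cytotoxicity counter-screen.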

Test [9] deals with thyroid hormone receptor (rat, GH3 cells). Kind of test: qHTS assay to identify small molecule agonists of the thyroid receptor (TR) signaling pathway (AID 743066; calls by dose curve).
The target in test [10] is Estrogen receptor (Homo sapiens) (UniProt P03372). In words: qHTS assay to identify small molecule agonists of the estrogen receptor alpha (ER-alpha) signaling pathway (AID 743075; calls by dose curve;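 also: HEK293 GripTite cells with ER-alpha and UAS-driven beta-lactamase reporter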; also: potency is read from the fitted curve at half-maximal effect).
Estrogen receptor (Homo sapiens), sequence (P03372 whole entry, looked up): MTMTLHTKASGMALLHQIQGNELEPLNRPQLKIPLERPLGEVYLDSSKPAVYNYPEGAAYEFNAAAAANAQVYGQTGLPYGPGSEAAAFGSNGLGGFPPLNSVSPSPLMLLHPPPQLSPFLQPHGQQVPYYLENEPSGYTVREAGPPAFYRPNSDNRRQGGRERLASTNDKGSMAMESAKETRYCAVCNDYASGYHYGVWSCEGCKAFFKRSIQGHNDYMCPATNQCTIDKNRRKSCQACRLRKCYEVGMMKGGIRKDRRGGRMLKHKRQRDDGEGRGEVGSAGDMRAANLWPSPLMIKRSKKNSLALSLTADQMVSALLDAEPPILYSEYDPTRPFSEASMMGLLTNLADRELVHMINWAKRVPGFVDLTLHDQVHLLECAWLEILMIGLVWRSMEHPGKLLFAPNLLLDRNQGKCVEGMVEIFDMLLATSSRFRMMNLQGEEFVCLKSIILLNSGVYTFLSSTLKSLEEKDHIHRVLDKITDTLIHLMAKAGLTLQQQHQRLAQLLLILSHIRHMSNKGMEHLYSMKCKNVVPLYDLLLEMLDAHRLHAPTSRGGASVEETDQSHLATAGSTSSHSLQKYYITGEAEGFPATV
For test [11] the target is unchanged. Kind of test: qHTS assay to identify small molecule agonists of the estrogen receptor alpha (ER-alpha) signaling pathway using the BG1 cell line (AID 743079). Also: nearly all actives have a fitted effect of over 20% in size.
Test [12] deals with Aromatase (Homo sapiens) (UniProt P11511). Kind of test: qHTS assay to identify aromatase inhibitors (AID 743083). Also: nearly all actives have a fitted effect of over 55% in size. Also: potency is read from the fitted curve at half-maximal effect.
Aromatase (Homo sapiens), sequence (P11511 whole entry, looked up): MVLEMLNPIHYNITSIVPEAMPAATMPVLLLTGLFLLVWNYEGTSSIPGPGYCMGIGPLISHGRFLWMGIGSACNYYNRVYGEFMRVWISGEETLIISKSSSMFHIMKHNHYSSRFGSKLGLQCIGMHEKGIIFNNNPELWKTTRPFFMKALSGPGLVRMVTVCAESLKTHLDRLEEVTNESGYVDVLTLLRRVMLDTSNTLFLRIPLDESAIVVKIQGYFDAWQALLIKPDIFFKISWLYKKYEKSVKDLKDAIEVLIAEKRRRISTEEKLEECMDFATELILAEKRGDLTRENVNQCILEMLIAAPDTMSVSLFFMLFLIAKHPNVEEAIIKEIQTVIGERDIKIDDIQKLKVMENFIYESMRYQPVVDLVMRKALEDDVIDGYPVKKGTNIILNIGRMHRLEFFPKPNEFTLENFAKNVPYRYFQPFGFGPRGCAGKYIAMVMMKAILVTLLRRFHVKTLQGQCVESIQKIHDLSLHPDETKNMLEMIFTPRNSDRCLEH
Test [13] is described as follows: qHTS assay to identify small molecule antagonists of the estrogen receptor alpha (ER-alpha) signaling pathway - cell viability counter screen (AID 743074; calls by dose curve;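 also: HEK293 cells carrying ER-alpha-UAS-bla reporter stimulated with 17beta-estradiol; nearly all actives have a fitted effect of over 45% in size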).
Test [14] in a line: qHTS assay to identify small molecule antagonists of the estrogen receptor alpha (ER-alpha) signaling pathway using the BG1 cell line (AID 743080; calls by dose curve;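 also: BG1 cells stimulated with 17beta-estradiol alongside compound; series mostly up to about 70 µM; nearly all actives have a fitted effect of over 25% in size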). The gist of the method: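 After 5 days in phenol-red-free 10% charcoal-stripped FBS medium, BG1-Luc-4E2 cells were seeded, left 24 h at 37 C, co-treated with compounds and 17beta-estradiol for 21.5 h, then assayed for viability and luciferase.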

Test [15] can be described thus: qHTS assay to identify small molecule antagonists of the estrogen receptor alpha (ER-alpha) signaling pathway using the BG1 cell line - cell viability counter screen (AID 743081).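 Also: compound given together with 17beta-estradiol as the ER stimulus; series mostly up to about 70 µM; nearly all actives have a fitted effect of over 45% in size.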
Test [16] has as its target Androgen receptor (Homo sapiens) (UniProt P10275). In words: qHTS assay to identify small molecule agonists of the androgen receptor (AR) signaling pathway (AID 743036; active = well fitted activation curve with a large enough effect in the signal ratio in the repeat runs, with a control signal flat, not every such curve was filed as active; inconclusive = weak or mixed curves, or effect the other way; inactive = no such curve, though single readings can be large or run the other way; the % refers to the signal ratio). The essentials:
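Activation was read as beta-lactamase FRET signal from LiveBLAzer B/G substrate, added for 2 h at room temperature. Before that, GeneBLAzer AR-UAS-bla GripTite (HEK293) cells had 16 h compound exposure at 37C.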

Test [17] can be described thus: qHTS assay to identify small molecule antagonists of the androgen receptor (AR) signaling pathway using the MDA cell line - cell viability counter screen (AID 743041; also: nearly all actives have a fitted effect of over 45% in size). The gist of the method: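 Cytotoxicity counter screen: MDA-kb2 AR-luc cells, compound + R1881, 16 h, 37C, 0% CO2; CellTiter-Fluor added at 15.5 h, fluorescence read after 30 min.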
The target in test [18] is Estrogen receptor (Homo sapiens) (UniProt P03372). In words: qHTS assay to identify small molecule antagonists of the estrogen receptor alpha (ER-alpha) signaling pathway (AID 743069; active = well fitted curve in the direction sought with a large enough effect in the signal ratio in the repeat runs, not every such curve was filed as active; inconclusive = weak or mixed curves, or effect the other way; inactive = no such curve, though single readings can be large or run the other way; the % refers to the signal ratio; also: potency is read from the fitted curve at half-maximal effect). The gist of the method: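 Beta-lactamase FRET fluorescence is read after 2 hr at room temperature with LiveBLAzer B/G substrate. Before that, ER-alpha-bla HEK293 cells sit 4 hr after plating, then receive compound plus 17beta-estradiol and incubate 18 hr at 37C.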

A short description of test [19]: qHTS assay for identifying genotoxic compounds that show differential cytotoxicity against isogenic chicken DT40 cell lines with known DNA damage response pathways - Rad54/Ku70 mutant cell line (AID 743015). Also: nearly all actives have a fitted effect of over 60% in size. Also: potency is read from the fitted curve at half-maximal effect.

Turning to `NS(=O)(=O)C(F)(F)C(F)(F)C(F)(F)C(F)(F)C(F)(F)C(F)(F)C(F)(F)C(F)(F)F`, the Potency in test [1] is 54.9 µM (active); in test [2] it was 54.5 µM (active); in test [3] it was 34.4 µM (active); in test [6], 68.6 µM (active); in [7] it was 61.1 µM (active); in test [8], 61.1 µM (active). Further, the Potency in test [10] was 43.6 µM [inconclusive] (active). The Potency result in test [4], in test [5], in test [9], in [11] and in [12] was “inactive” in each case.

`Clc1cccc(SC2CCNCC2)n1`: the Potency entry in test [1], in test [2], in [3], in test [4], in [7] and in test [8] was “inactive” in each case. The Potency result in test [9], in test [13], in [10], in [11], in test [14] and in test [15] was “inactive” throughout. The Potency result in test [12] was “inactive”.

For the compound `O=[N+]([O-])C(Br)(CO)CO`, the Potency result in [1], in test [4], in test [5], in test [17], in test [6] and in test [9] was “inactive” throughout. The Potency result in test [18], in test [13], in test [10], in [11], in test [14] and in test [15] was “inactive” each time. In test [12], the Potency entry was “inactive”. For the same compound, the Potency in test [2] is 8.41 µM (active) and 6.11 µM (active); in [3], 18.8 µM (active) and 7.7 µM (active); in test [7], 23.7 µM (active) and 21.7 µM (active); in [8], 23.7 µM (active) and 24.3 µM (active). Also, the call in test [16] was inactive.

As for `Clc1ccc(C(OCCN2CCCCC2)c2ccccc2)cc1` (stereo not given), the Potency entry in test [1], in test [9], in [18], in [13], in test [10] and in test [11] was “inactive” each time. Also, the Potency result in [14], in [15] and in [12] was “inactive” each time. The Potency in test [2] was 3.59 µM (active); in test [3], 11.4 µM (active); in [7], 9.02 µM (active); in [8], 11.4 µM (active).

Regarding `O=C=Nc1ccc(Cl)cc1`, the Potency result in [1], in test [4], in test [7], in test [8], in [9] and in test [13] was “inactive” each time. In addition, the Potency result in test [10], in [15] and in test [12] was “inactive” each time. For the same compound, the values for the Potency in [2], in [3] and in test [18] were 27.3 µM (active), 54.5 µM (active) and 3.47 µM [inhibitor] (active), respectively.

For the compound `CCOC(=O)[C@]1(c2ccccc2)Oc2ccccc2[C@@H]1N`, the Potency entry in [1] is “inactive”. The Potency in test [2] is 48.6 µM (active); in test [3], 4.86 µM (active); in test [19] it was 24.3 µM (active); in test [7], 68.6 µM (active); in [8], 68.6 µM (active); in [12], 27.3 µM (active).

`CC(C)N(C(=O)COc1nnc(C(F)(F)F)s1)c1ccc(F)cc1`: the Potency result in [1], in [17], in [9], in [18], in test [13] and in test [10] was “inactive” throughout. The Potency entry in [11], in [14], in test [15] and in [12] was “inactive” in each case. In addition, the Potency in test [2] was 15.4 µM (active); in test [3], 13.7 µM (active); in test [19], 15.4 µM (active).

As to `COc1cc(CC(C)N)cc2c1OCO2` (stereo not given), the Potency result in [1], in [2], in [3], in [4], in test [17] and in test [9] was “inactive” throughout. For the same compound, the Potency result in test [10], in [11], in test [14] and in test [12] was “inactive” throughout.

Turning to `CCC(Br)(CC)C(=O)NC(N)=O`, the Potency entry in test [1], in test [2], in test [4], in [17], in [7] and in [8] was “inactive” each time. Also, the Potency result in [9], in test [13], in test [15] and in test [12] was “inactive” in each case. Also, the Potency in [3] is 54.5 µM (active).

Regarding `Oc1ccc(Cl)c(Cl)c1Cl`, the Potency entry in [1], in test [2], in test [3], in test [19], in test [17] and in test [7] was “inactive” each time. The Potency entry in test [8], in test [9], in test [13], in test [15] and in [12] was “inactive” each time.
